CYP2C9 activ – activators of human CYP2C9; activation factor at 5 µM; P11712; 96,000 compounds, 1.4% hits; recombinant CYP2C9, luciferin-H conversion, luminescence; hits give high values; factor 1 = untreated enzyme, 0 = blocked;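 active = activation factor of 2 or more for CYP2C9 at a 5 µM dose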
Cav32 inh – blocks human Cav3.2 T-type calcium channel; O95180; Cav3.2-expressing cells, Fluo-4 calcium fluorescence FDSS; hits give low values; B-score at 10 µM; 100,000 compounds, 4% hits; AID 449739;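 active = single-dose well whose peak fluorescence ratio is a statistical outlier from its plate by either plate-standardised score or position-corrected B-score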
CYP2C19 activ – cytochrome P450 2C19 (human) activation. P33261. recombinant CYP2C19, luciferin-H EGE luminescence; hits give high values; 0 = fully inhibited enzyme, 1 = untreated enzyme. activation factor at 5 µM. 96,000 tested, under 10 active. AID 1025;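 active = activation factor of at least 2 at 5 µM in the primary screen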
CYP2C9 inh – inhibitors of human CYP2C9; inhibition, % at 5 µM; 96,000 compounds, 20% hits; CYP2C9 Supersomes, luciferin-H conversion, luminescence;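 active = blocking of liver enzyme CYP2C9 beyond about 50% at 5 µM, limit read from the data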
CYP2C19 inh – blocks human cytochrome P450 2C19. AID 778. P33261. inhibition, % at 5 µM. 96,000 compounds, 21% hits. CYP2C19 Supersomes, luciferin-H EGE luminescence, 30 min;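 active = CYP2C19 inhibition above a set limit at 5 µM in the primary screen, cut at about 50% in these data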
Each line names hits and unclear results; the compound was inactive in the other large screens. An excerpt weighted towards active compounds, which were near 27% of everything screened.

CSc1nc(-c2ccccc2)[nH]c(=S)c1C(C)=O	CYP2C9 inh 55
CN(C(=O)CCN1C(=O)C(C)(C)Nc2ccccc21)c1ccccc1	CYP2C19 inh 76
CC(=O)C1=C(O)C(=O)N(c2ccc(C(=O)O)cc2)C1c1ccccc1 (stereo unspecified)	none
CCOC(=O)C1CCCN(CC(=O)Nc2c(C(=O)OC)[nH]c3ccc(Cl)cc23)C1 (stereo unspecified)	CYP2C9 inh 91, CYP2C19 inh 91
Cc1cc(NC(=O)CCC2CCCC2)no1	CYP2C19 inh 59
CN1CCc2nc(SCc3ccc(C(C)(C)C)cc3)c(C#N)cc2C1	none
Cc1ccc2c(c1)nnn2C1CCN(C(=O)C2CCCCC2)CC1	CYP2C9 inh 60.9, CYP2C19 inh 90.7
O=C(NCCc1ccc(Cl)cc1)C1CCN(S(=O)(=O)N2CCCCC2)CC1	CYP2C9 inh 51
Cc1cc(C)n(-c2nc3ccccc3c(=O)n2OC2CCCCC2)n1	CYP2C9 inh 52.5, CYP2C19 inh 68.5
CCCCN(CCCC)S(=O)(=O)c1ccc(C(=O)Nc2nnc(COC)o2)cc1	none
O=S(=O)(N/N=C1/CC(c2ccccc2)Oc2ccccc21)c1ccc(Br)cc1 (stereo unspecified)	CYP2C9 inh 65 (no result: Cav32 inh)
CCOC(=O)c1cnc2c(C(F)(F)F)cccc2c1N1CCOCC1	CYP2C19 inh 68 (no result: Cav32 inh)
COC(=O)c1[nH]c2ccc(C)cc2c1NC(=O)CCN1CCN(Cc2ccc3c(c2)OCO3)CC1	none
COCC(C)n1c(C)cc(C(=O)COC(=O)c2oc3ccccc3c2C)c1C (stereo unspecified)	Cav32 inh -5.8
Cc1ccc(S(=O)(=O)N2CCN(C(=O)N3CCOCC3)C2C(C)C)cc1 (stereo unspecified)	none
CCc1ccc2[nH]c(=O)c(C(c3nnnn3Cc3ccc(OC)cc3)N3CCOCC3)cc2c1 (stereo unspecified)	none
CCn1c2ccccc2c2nnc(SCC(=O)Nc3ncccn3)nc21	none
O=C1CC(N2CCC(c3nc4ccccc4s3)CC2)C(=O)N1 (stereo unspecified)	none
COC(=O)CSc1nc(-c2ccccc2)c2c(c1C#N)CCCC2	CYP2C9 inh 69, CYP2C19 inh 97
CC(C)(C)c1ccc(C(=O)c2c[nH]c(C(=O)NCCCN3CCOCC3)c2)cc1	none
O=[N+]([O-])CC(=Nc1ccc(Cl)cc1)N/N=C\c1oc(O)c2ccccc12	none
COC(=O)CC/C(C)=N\Nc1ccc([N+](=O)[O-])cc1[N+](=O)[O-]	none
Cc1ccc(CSCC(=O)Nc2ccc3c(c2)OCO3)cc1	CYP2C19 inh 59 (no result: Cav32 inh)
N#CC1=C(N)Oc2cc(N)ccc2C1c1ccc(F)cc1 (stereo unspecified)	CYP2C9 inh 50, CYP2C19 inh 74
Cc1cccc(C)c1NC(=O)CSc1nnc(CCCCCNC(=O)OC(C)(C)C)o1	CYP2C9 inh 73, CYP2C19 inh 50
CCOC(=O)C1CCN(c2c(C(=O)c3ccccc3)cnc3ccc(Cl)cc23)CC1	none (no result: CYP2C9 activ, CYP2C19 activ, CYP2C9 inh, CYP2C19 inh)
CCOc1ccc(NC(=O)CN(c2cc(C)cc(C)c2)S(=O)(=O)c2c(C)noc2C)cc1	none (no result: CYP2C9 activ, CYP2C19 activ, CYP2C9 inh, CYP2C19 inh)
Cc1nc(NCc2ccco2)[nH]c(=O)c1CCC(C)C	CYP2C19 inh 57.1 (no result: Cav32 inh)
O=C(CCNS(=O)(=O)c1cccc2nsnc12)NC1CCN(Cc2ccccc2)CC1	none
CCN(CC)c1ccc2cc(S(=O)(=O)c3ccc(Cl)cc3)c(=O)oc2c1	Cav32 inh -4.1 (no result: CYP2C9 activ, CYP2C19 activ, CYP2C9 inh, CYP2C19 inh)
O=C(CSc1nnnn1C1CCCCC1)Nc1nc2c(s1)CCCC2	CYP2C19 inh 78.4
COc1ccc([C@H]2C=C3CN(C(=O)OC(C)(C)C)S(=O)(=O)[C@H]3C[C@H]2OC(=O)c2ccc(C(F)(F)F)cc2)cc1	none (no result: CYP2C9 activ, CYP2C19 activ, CYP2C9 inh, CYP2C19 inh)
COC(=O)CN1C(=O)C2(C(C#N)=C(N)Oc3c2c(C)nn3-c2ccccc2)c2ccccc21 (stereo unspecified)	none (no result: CYP2C9 activ, CYP2C19 activ, CYP2C9 inh, CYP2C19 inh)
COC(=O)c1onc(-c2ccccc2)c1C(=O)OC	CYP2C19 inh 72
CC(C)N(Cc1nc(-c2ccccc2)no1)S(=O)(=O)c1ccccc1	CYP2C9 inh 68, CYP2C19 inh 58
Clc1cccc(Cl)c1Cn1cc(Br)cn1	none

Bioassay records: PubChem BioAssay, several laboratories
